Reference: PubChem BioAssay
Calls of active or inactive are those of the source.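 Rule for the calls, unless noted: active = inhibition of the reporter signal at or above 50%; inactive = inhibition below 50%.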

Experiment: inhibitors of Sendai virus-induced IRF3 signaling, primary screen, TLR/RLR signaling modifier project, cell-based, Sendai virus stimulus, luciferase, 10K MLSCN set (AID 602276;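 active = inhibition at or above 50% at 10 µM; inactive = inhibition below 50%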;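 note: firefly luciferase from ISG56 promoter only with Renilla not read in this screen; 0% = Sendai virus plus DMSO and 100% = medium plus DMSO without virus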)
Conditions: HEK293 RL24 IRF3 luciferase reporter, at 10 µM, stronger effect = higher value

Structure (SMILES) | inhibition
CC(c1ccco1)N(C(=O)COc1ccc(Cl)cc1Cl)c1ccccn1 (stereo not given) | 2.26% (inactive)
O=S(=O)(c1ccc(OCC(O)CN2CCC(Cc3ccccc3)CC2)cc1)N1CCOCC1 (stereo not given) | -3.87% (inactive)
Cc1nc(SCC(=O)NCc2ccco2)c2c(C)c(C)sc2n1 | 17.4% (inactive)
CC(C)(C)n1ncc2c(=O)n(CC(=O)NCc3ccco3)cnc21 | -35.6% (inactive)
Cc1cccn2c(=O)c3cc(C#N)c(=NC(=O)c4cccnc4)n(CC4CCCO4)c3nc12 (stereo not given) | -14.2% (inactive)
CCOC(=O)CS(=O)(=O)c1nc(-c2ccccc2)cc(C(F)(F)F)n1 | 20.1% (inactive)
CCOC(=O)c1ccc(NC2OC(=O)c3ccccc32)cc1 (stereo not given) | 11.8% (inactive)
CC(C)C(=O)Nc1cccc(NC(=O)c2cccnc2)c1 | -7.88% (inactive)
Cc1ccc(C)n1NC(=O)c1ccco1 | 9.01% (inactive)
CCCN1CCN(CCCNC(=O)Cn2nc(-c3ccc(Cl)cc3)ccc2=O)CC1 | 9.94% (inactive)
Cc1cccc(-n2c(Cc3cc(=O)[nH]c(=O)[nH]3)nnc2SCC(=O)NCc2ccco2)c1 | 12.7% (inactive)
COc1ccc(CN2C(=O)c3cccnc3C2Nc2cc(Cl)ccc2OC)cc1 (stereo not given) | -6.43% (inactive)
CS(=O)(=O)N(CC(=O)O)c1cccc(Cl)c1 | -12.6% (inactive)
O=C(Nc1ccccc1C(=O)N1CCCCCC1)c1cccc(S(=O)(=O)N2CCOCC2)c1 | 3.13% (inactive)
COC(=O)c1ccc(CSc2nc3c(cnn3-c3ccc(C)c(C)c3)c(=O)[nH]2)o1 | 8.02% (inactive)
CCn1nnnc1SCC(=O)Nc1nnc(C(C)C)s1 | 5.57% (inactive)
COCCNC(=O)CN(C)S(=O)(=O)c1ccc2c(c1)OCCO2 | 11.9% (inactive)
Cc1nc(C)c(C(=O)OCC(=O)N2CCN(c3ccccc3)CC2)s1 | 16.8% (inactive)
CCOC(=O)CNc1ccc2c(c1)OCO2 | 8.79% (inactive)
Cc1ccc(S(=O)(=O)N(CC(=O)N2CCOCC2)CC(=O)N2CCOCC2)cc1 | 13% (inactive)

Structure (SMILES) | inhibition
Cc1cc(Cl)ccc1OCCCC(=O)N1CCOCC1 | -29.3% (inactive)
CCC1(CC)NC(=O)NC1=O | 16.7% (inactive)
CC(=O)N1C(=O)C2(Nc3ccccc3N2)c2ccccc21 | -8.46% (inactive)
CC1(C)OC(=O)C(=CNc2ccccc2)C(=O)O1 | -10% (inactive)
C=CCn1c(C)cc(C(=O)CSc2nc3ccccc3c(=O)[nH]2)c1C | -41.3% (inactive)
CCOC(=O)N1CCN(C(=O)CCc2c(C)nc3c(c(C)nn3-c3ccc(C)c(C)c3)c2C)CC1 | 20.5% (inactive)
CSc1ccccc1NC(=O)CN(Cc1ccccc1)S(C)(=O)=O | 21.8% (inactive)
CCOC(=O)c1[nH]c(C)c(C(=O)Nc2ccc(C)c(Cl)c2)c1C | 11.7% (inactive)
CC(=O)NC1=NC(=O)/C(=C/N2CCCCC2)S1 | 21.1% (inactive)
COc1ccccc1C1C(C(C)=O)=C(O)C(=O)N1CCc1ccccc1 (stereo not given) | 10.7% (inactive)
CCCn1c2c(c(O)c(C(=O)Nc3ccc(C)cn3)c1=O)CCCC2 | 6.86% (inactive)
O=c1oc2ccccc2n1CCc1ccccc1 | -4.32% (inactive)
Cc1ccc(-n2nc(-c3cccs3)cc2C(=O)NCC2CCCO2)c(C)c1 (stereo not given) | 7.58% (inactive)
CC1(C)CC(=O)c2c(O)cc(O)cc2O1 | 5.4% (inactive)
CCOC(=O)C1C(=O)OC(C)(C)C1C(C)C(=O)c1ccc(OC)cc1 (stereo not given) | 21.2% (inactive)
N#CCSc1nc(-c2ccccc2)cs1 | -34.5% (inactive)
CCCOc1ccc([C@@H]2C3CN(C(=O)OCC)CC=C3C(C#N)=C(N)C2(C#N)C#N)cc1OC (stereo not given in full) | 11% (inactive)
O=C(CSc1nc(C2CCCCC2)n(-c2ccccc2)n1)NCCN1C(=O)CSC1=O | 15.1% (inactive)
CC(=O)OCC(=O)c1ccc2ccn(C(C)=O)c2c1 | 4.56% (inactive)
CS(=O)(=O)Nc1ccc(C(=O)NCCc2ccccc2)cc1 | -13.2% (inactive)

Experiment: inhibitors of poly I:C-induced TLR3 signaling, primary screen, cell-based, poly I:C stimulus, luciferase, 10K MLSCN set (AID 602277)
Conditions: HEK293-TLR3 RL24 IRF3 luciferase reporter, at 10 µM, stronger effect = higher value

Structure (SMILES) | inhibition
CC(c1ccco1)N(C(=O)COc1ccc(Cl)cc1Cl)c1ccccn1 (stereo not given) | -73.7% (inactive)
O=S(=O)(c1ccc(OCC(O)CN2CCC(Cc3ccccc3)CC2)cc1)N1CCOCC1 (stereo not given) | 3.35% (inactive)
Cc1nc(SCC(=O)NCc2ccco2)c2c(C)c(C)sc2n1 | 17.9% (inactive)
CC(C)(C)n1ncc2c(=O)n(CC(=O)NCc3ccco3)cnc21 | -92% (inactive)
Cc1cccn2c(=O)c3cc(C#N)c(=NC(=O)c4cccnc4)n(CC4CCCO4)c3nc12 (stereo not given) | -0.613% (inactive)
CCOC(=O)CS(=O)(=O)c1nc(-c2ccccc2)cc(C(F)(F)F)n1 | 32.7% (inactive)
CCOC(=O)c1ccc(NC2OC(=O)c3ccccc32)cc1 (stereo not given) | -21.4% (inactive)
CC(C)C(=O)Nc1cccc(NC(=O)c2cccnc2)c1 | -11.4% (inactive)
Cc1ccc(C)n1NC(=O)c1ccco1 | 14.3% (inactive)
CCCN1CCN(CCCNC(=O)Cn2nc(-c3ccc(Cl)cc3)ccc2=O)CC1 | 11.9% (inactive)
Cc1cccc(-n2c(Cc3cc(=O)[nH]c(=O)[nH]3)nnc2SCC(=O)NCc2ccco2)c1 | 7.93% (inactive)
COc1ccc(CN2C(=O)c3cccnc3C2Nc2cc(Cl)ccc2OC)cc1 (stereo not given) | -6.33% (inactive)
CS(=O)(=O)N(CC(=O)O)c1cccc(Cl)c1 | -6.52% (inactive)
O=C(Nc1ccccc1C(=O)N1CCCCCC1)c1cccc(S(=O)(=O)N2CCOCC2)c1 | 10.6% (inactive)
COC(=O)c1ccc(CSc2nc3c(cnn3-c3ccc(C)c(C)c3)c(=O)[nH]2)o1 | 13.9% (inactive)
CCn1nnnc1SCC(=O)Nc1nnc(C(C)C)s1 | -1.53% (inactive)
COCCNC(=O)CN(C)S(=O)(=O)c1ccc2c(c1)OCCO2 | 21.2% (inactive)
Cc1nc(C)c(C(=O)OCC(=O)N2CCN(c3ccccc3)CC2)s1 | 5.6% (inactive)
CCOC(=O)CNc1ccc2c(c1)OCO2 | 12.5% (inactive)
Cc1ccc(S(=O)(=O)N(CC(=O)N2CCOCC2)CC(=O)N2CCOCC2)cc1 | 27.1% (inactive)

Structure (SMILES) | inhibition
Cc1cc(Cl)ccc1OCCCC(=O)N1CCOCC1 | -72.8% (inactive)
CCC1(CC)NC(=O)NC1=O | 8.56% (inactive)
CC(=O)N1C(=O)C2(Nc3ccccc3N2)c2ccccc21 | 9.54% (inactive)
CC1(C)OC(=O)C(=CNc2ccccc2)C(=O)O1 | 99% (active)
C=CCn1c(C)cc(C(=O)CSc2nc3ccccc3c(=O)[nH]2)c1C | -75.7% (inactive)
CCOC(=O)N1CCN(C(=O)CCc2c(C)nc3c(c(C)nn3-c3ccc(C)c(C)c3)c2C)CC1 | 13.8% (inactive)
CSc1ccccc1NC(=O)CN(Cc1ccccc1)S(C)(=O)=O | 19.7% (inactive)
CCOC(=O)c1[nH]c(C)c(C(=O)Nc2ccc(C)c(Cl)c2)c1C | 11.2% (inactive)
CC(=O)NC1=NC(=O)/C(=C/N2CCCCC2)S1 | 16.4% (inactive)
COc1ccccc1C1C(C(C)=O)=C(O)C(=O)N1CCc1ccccc1 (stereo not given) | 18.1% (inactive)
CCCn1c2c(c(O)c(C(=O)Nc3ccc(C)cn3)c1=O)CCCC2 | 10.7% (inactive)
O=c1oc2ccccc2n1CCc1ccccc1 | -4.85% (inactive)
Cc1ccc(-n2nc(-c3cccs3)cc2C(=O)NCC2CCCO2)c(C)c1 (stereo not given) | 20.7% (inactive)
CC1(C)CC(=O)c2c(O)cc(O)cc2O1 | -1.77% (inactive)
CCOC(=O)C1C(=O)OC(C)(C)C1C(C)C(=O)c1ccc(OC)cc1 (stereo not given) | 23.4% (inactive)
N#CCSc1nc(-c2ccccc2)cs1 | -75.5% (inactive)
CCCOc1ccc([C@@H]2C3CN(C(=O)OCC)CC=C3C(C#N)=C(N)C2(C#N)C#N)cc1OC (stereo not given in full) | -2.37% (inactive)
O=C(CSc1nc(C2CCCCC2)n(-c2ccccc2)n1)NCCN1C(=O)CSC1=O | 23.3% (inactive)
CC(=O)OCC(=O)c1ccc2ccn(C(C)=O)c2c1 | -8.58% (inactive)
CS(=O)(=O)Nc1ccc(C(=O)NCCc2ccccc2)cc1 | -40.3% (inactive)
